In PubChem BioAssay (NCATS):
Results filed as inconclusive are left out. The source made the active and inactive calls. Unless noted, calls follow the shape of the dose curve; as a rule, active = well fitted curve in the direction sought with a large enough effect; inconclusive = small, poorly fitted or top-dose-only effect, or another doubt; inactive = no such curve, though single readings can be large; an effect the other way counts as inactive or inconclusive.

experiment: S16 Schwann cell PMP22 intronic element firefly luciferase assay (AID 624032); conditions: S16 rat Schwann cells, PMP22 element FLuc, 24 h; series mostly up to 57.5 µM; activity change, negative = inhibition: at the top concentration;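 also: plate controls were DMSO for no effect and PTC124 positive control mean for full effect; nearly all actives have a fitted effect of over 30% in size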
Method in brief: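 Rat S16 Schwann cells stably carrying a PMP22 intronic element-driven Fluc reporter were seeded overnight, then exposed to compounds for 24 h at 37 °C. Luminescence was normalized to PTC124 (positive control) and DMSO (0% activity).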

SMILES	activity change, negative = inhibition
CN1C(=O)CC(=O)N(c2ccccc2)c2cc(Cl)ccc21	-12.5% (inactive)
C=C(C)[C@H]1CN[C@H](C(=O)O)[C@H]1CC(=O)O	-9.48% (inactive)
O=C1CN=C(c2ccccc2)c2cc([N+](=O)[O-])ccc2N1	-17.9% (inactive)
CCC1(CC)C(=O)C=CNC1=O	13.4% (inactive)
CC(C)(C)NCC(O)c1ccccc1Cl (stereo unspecified)	0.679% (inactive)
COC1CC(=C(c2cccs2)c2cccs2)C[N+](C)(C)C1 (stereo unspecified)	-12.1% (inactive)
O=C(N/N=C/c1ccc([N+](=O)[O-])o1)c1cc([N+](=O)[O-])cc([N+](=O)[O-])c1O	11.1% (inactive)
CCCCC/C=C\C/C=C\C/C=C\C/C=C\CCCC(=O)NCC(=O)O	-9.07% [at 5.34 µM] (inactive)
Cc1nnc2n1-c1ccc(Cl)cc1C(c1ccccc1Cl)=NC2	-18.5% (inactive)
O=C(CCCN1CCC2(CC1)C(=O)NCN2c1ccccc1)c1ccc(F)cc1	19.2% (inactive)
Clc1ccc2c(c1)C(c1ccccc1)=NCc1nncn1-2	-7.97% (inactive)

experiment: S16 Schwann cell PMP22 intronic element beta-lactamase assay (AID 624044; calls by dose curve;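 also: 0% = DMSO and -100% = potassium clavulanate positive control; nearly all actives have a fitted effect of over 15% in size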); conditions: S16 rat Schwann cells, PMP22 element beta-lactamase FRET, 24 h; series mostly up to 38.3 µM; ratio activity, negative = inhibition: at the top concentration
Method in brief: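 Beta-lactamase reporter under a PMP22 intronic regulatory element in stable S16 rat Schwann cells; 24 h compound exposure. 460 nm blue signal normalized between DMSO (0%) and potassium clavulanate, with 535 nm FRET tracking viability; curves classed by r2 and response.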

SMILES	ratio activity, negative = inhibition
O=C1OC(c2ccc(O)c(S(=O)(=O)O)c2)(c2ccc(O)c(S(=O)(=O)O)c2)c2c(Br)c(Br)c(Br)c(Br)c21	6.43% (inactive)
COP(=S)(OC)Oc1ccc(S(=O)(=O)N(C)C)cc1	1.31% (inactive)
COc1cccc([C@@]2(O)CCCC[C@@H]2CN(C)C)c1	6.31% (inactive)
C[C@]12CC[C@@H]3c4ccc(OC(=O)N(CCCl)CCCl)cc4CC[C@H]3[C@@H]1CC[C@@H]2O	5.77% (inactive)
COc1ccc2c(c1)C13CCCC[C@@H]1C(C2)N(C)CC3 (stereo partly specified)	-1.29% (inactive)
NC(=O)c1cc([N+](=O)[O-])cc([N+](=O)[O-])c1	3.01% (inactive)
CN1CCC(O)(c2ccc(F)cc2)C(C(=O)c2ccc(F)cc2)C1 (stereo unspecified)	-3.38% (inactive)
CCCCCCCCCC(=O)O[C@H]1CC[C@H]2[C@@H]3CCC4=CC(=O)CC[C@@H]4[C@H]3CC[C@]12C	2.3% (inactive)
Cc1nnc2n1-c1ccc(Cl)cc1C(c1ccccc1)=NC2	-34.7% (inactive)
O=C1CN=C(c2ccccc2)c2cc([N+](=O)[O-])ccc2N1	-4.49% (inactive)
CC(C)=CC1C(C(=O)OCN2C(=O)C3=C(CCCC3)C2=O)C1(C)C (stereo unspecified)	2.41% (inactive)
O=C(N/N=C/c1ccc([N+](=O)[O-])o1)c1cc([N+](=O)[O-])cc([N+](=O)[O-])c1O	9.12% (inactive)
Cc1nnc2n1-c1ccc(Cl)cc1C(c1ccccc1Cl)=NC2	1.14% (inactive)
O=C(CCCN1CCC2(CC1)C(=O)NCN2c1ccccc1)c1ccc(F)cc1	6.25% (inactive)
Clc1ccc2c(c1)C(c1ccccc1)=NCc1nncn1-2	-6.8% (inactive)

experiment: qHTS of Trypanosoma Brucei Inhibitors: LOPAC Validation (AID 624147); conditions: purified enzyme assay, luminescence, 45 min; series mostly up to 57.5 µM; activity change, negative = inhibition: at the top concentration; also: 0% is about no effect
Method in brief: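 Readout: single end-point luminescence (Kinase-Glo Plus, 10 min). Reaction conditions were TbPYK/substrate plus 130 uM ADP, 45 min at RT, pH 7.2 TEA buffer. No-enzyme wells served as controls, and data were normalized before concentration-response fitting.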

SMILES	activity change, negative = inhibition
O=c1[nH]oc2c1CCNC2	6.57% (inactive)
CN1C(=O)CCS(=O)(=O)C1c1ccc(Cl)cc1 (stereo unspecified)	-6.63% (inactive)
C=C(C)[C@H]1CN[C@H](C(=O)O)[C@H]1CC(=O)O	-12.5% (inactive)
CC(C)(C)NCC(O)c1ccccc1Cl (stereo unspecified)	-5.61% (inactive)
CCCCC/C=C\C/C=C\C/C=C\C/C=C\CCCC(=O)NCC(=O)O	5.41% (inactive)
